Reference: the supplement of paper PMC7156485
Several values for one entry are separate records, joined by “and”; a condition that tells them apart may be missing. Equal values may be shown once. ± gives the standard deviation of the averaged measurements.

Tests used:
Settings in all cases: concentration: 10 µM; 24 h
HCC1569 [1] = experiment: cell number relative to DMSO (% of DMSO); higher = more cells (less growth inhibition / toxicity)
Outline: (§1)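 Cells were seeded at 800 per well in 384-well plates with RPMI containing 10% FBS; both HCC1569 and TDF lines were used. Compounds were added at 10 µM for 24 h at 37 °C, in triplicate, before fixation in 3.7% formaldehyde and staining with a rabbit anti-H1.0 antibody, an AlexaFluor 647 secondary and DAPI. H1.0 nuclear intensity or cell number is reported as percent of the plate control using the median of replicates, and HCC1569 values were smoothed for positional effects.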

TDF [2] = experiment: as above
Outline: as §1

TDF [3] = experiment: H1.0 immunofluorescence intensity relative to DMSO (% of DMSO); higher = stronger H1.0 induction, active = 120 or more
Outline: as §1

HCC1569 [4] = experiment: H1.0 immunofluorescence intensity relative to DMSO (% of DMSO); higher = stronger H1.0 induction, active = 140 or more
Outline: as §1
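Wherever H1.0 immunofluorescence intensity relative to DMSO is given: TDF is a line of transformed human dermal fibroblasts of mesenchymal origin.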
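Wherever cell number relative to DMSO is given: TDF denotes transformed human dermal fibroblasts of mesenchymal origin.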

Row | SMILES | cell number (HCC1569 [1]) | cell number (TDF [2]) | H1.0 immunofluorescence intensity (TDF [3]) | H1.0 immunofluorescence intensity (HCC1569 [4])
1 | O=c1cc(-c2ccc(O)cc2)oc2cc(OC3OC(CO)C(O)C(O)C3O)c(C3OC(CO)C(O)C(O)C3O)c(O)c12 (centres undefined) [Saponarin] | 98.8 | 89.5 | 108 (inactive) | 94.4 (inactive)
2 | Cl.NC(N)=NC(=O)c1nc(Cl)c(N)nc1N [Amiloride hydrochloride] | 99.3 | 100 | 97.6 (inactive) | 96.9 (inactive)
3 | O=C(O)Cc1c[nH]c2ccc(O)cc12 [(5-hydroxy-3H-indol-3-yl)acetic acid] | 105 | 94.7 | 94.7 (inactive) | 103 (inactive)
4 | CCCCCC=CCC=CC=CC(O)CC=CCCCC(=O)O (centres undefined) | 98.1 | 99.8 | 97.3 (inactive) | 95.8 (inactive)
5 | O=c1oc2cc(O)ccc2c2oc3cc(O)ccc3c12 [Coumestrol] | 99.9 | 91.8 | 97.6 (inactive) | 94.6 (inactive)
6 | COc1cc(C(=O)OCCCCN=C(N)N)cc(OC)c1O | 103 | 95.8 | 102 (inactive) | 104 (inactive)
7 | C1COC(NC(C2CC2)C2CC2)=N1.O=P(O)(O)O [Rilmenidine phosphate] | 101 | 110 | 88.5 (inactive) | 103 (inactive)
8 | CCCc1c(OCCCCc2nn[nH]n2)ccc(C(C)=O)c1O | 104 | 101 and 110 | 97.5 (inactive) and 94.5 (inactive) | 105 (inactive)
9 | CCN(CC)CCNC(=O)c1cc(S(C)(=O)=O)ccc1OC.Cl [Tiapride hydrochloride] | 111 | 107 | 96.7 (inactive) | 99.3 (inactive)
10 | CN(C)c1nc(N)c(C(=O)N=C(N)N)nc1Cl.Cl [5-(N,N-Dimethyl)amiloride hydrochloride] | 99.9 | 89.7 | 96.1 (inactive) | 103 (inactive)
11 | CC(C)c1cc(/C=C(\C#N)C(=O)NCCCc2ccccc2)cc(C(C)C)c1O | 89.5 | 81.8 | 97.9 (inactive) | 141 (active)
12 | CC(C)C(NC(=O)OCc1ccccc1)C(=O)NC(C=O)Cc1ccccc1 (centres undefined) | 99.5 | 96.2 | 103 (inactive) | 102 (inactive)
13 | CON=C(C(=O)NC1C(=O)N2C(C(=O)[O-])=C(C[N+]3(C)CCCC3)CSC12)c1csc(N)n1 (centres undefined) [Cefepime] | 99.6 | 97 | 91.1 (inactive) | 110 (inactive)
14 | C[N+]1(C)C2CC(OC(=O)C(O)(c3cccs3)c3cccs3)CC1C1OC12.[Br-] (centres undefined) [Tiotropium Bromide] | 105 | 97.1 | 95.7 (inactive) | 114 (inactive)
15 | COc1cc2c3cc1Oc1c(OC)c(OC)cc4c1C(Cc1ccc(O)c(c1)Oc1ccc(cc1)CC3N(C)CC2)N(C)CC4.Cl.Cl (centres undefined) | 90.4 | 92.2 | 104 (inactive) | 109 (inactive)
16 | Cc1nc2n(c(=O)c1CCN1CCC(c3noc4cc(F)ccc34)CC1)CCCC2 [Risperidone] | 100 ± 3 | 99.6 ± 4 | 93.1 (inactive) | 107 (inactive)
17 | CC1=C(C(=O)Nc2cc3cn[nH]c3cc2F)C(c2ccc(C(F)(F)F)cc2)CC(=O)N1 (centres undefined) | 113 | 98.5 | 87.8 (inactive) | 107 (inactive)
18 | O=C1NCCc2[nH]c(-c3ccncc3)cc21 [Cdc7/Cdk9 Inhibitor] | 58.9 | 35.3 | 111 (inactive) | 115 (inactive)
19 | CCCCCC(O)C=CC1C(O)CC(=O)C1CCCCCCC(=O)O (centres undefined) [Prostaglandin E1] | 102 ± 2 | 109 ± 10 | 92.4 (inactive) | 101 (inactive)
20 | COc1c(OCCCCN2CCN(C)CC2)cc(O)c2c(=O)cc(-c3ccccc3)oc12 | 25.3 | 34.9 | 133 (active) | 119 (inactive)
21 | O=C(O)CNC(=O)C(=O)O [2-(carboxymethylamino)-2-oxoacetic acid] | 103 | 92.4 | 93.7 (inactive) | 83.7 (inactive)
22 | CCCCn1c(=O)c2c(ncn2CC(C)=O)n(CCCC)c1=O [Denbufylline] | 103 | 112 | 87.3 (inactive) | 106 (inactive)
23 | CCCCCCCCCCCCCCCC(O)C(N)CO (centres undefined) [Dihydrosphingosine] | 102 | 94.5 | 98.8 (inactive) | 106 (inactive)
24 | CNc1ncnc2c1ncn2C1OC(CO)C(O)C1O (centres undefined) [N6-Methyladenosine] | 95.6 | 106 | 93.9 (inactive) | 110 (inactive)
25 | CC(C=CC=C(C)C=CC1=C(C)CCCC1(C)C)=CC=CC=C(C)C=CC=C(C)C=CC1=C(C)CCCC1(C)C | 101 | 106 | 101 (inactive) | 103 (inactive)
26 | CC(=O)OCC[N+](C)(C)C [Acetylcholine] | 106 | 103 | 100 (inactive) | 100 (inactive)

Row | SMILES | cell number (HCC1569 [1]) | cell number (TDF [2]) | H1.0 immunofluorescence intensity (TDF [3]) | H1.0 immunofluorescence intensity (HCC1569 [4])
27 | Cc1cc(N)c2ccccc2[n+]1CCCCCCCCCC[n+]1c(C)cc(N)c2ccccc21.[Cl-].[Cl-] [Dequalinium dichloride] | 74.8 | 64.1 | 102 (inactive) | 123 (inactive)
28 | COC1CC(OC2C(C)C(=O)OC(C)C(C)C(OC(C)=O)C(C)C(=O)C3(CO3)CC(C)C(OC3OC(C)CC(N(C)C)C3OC(C)=O)C2C)OC(C)C1OC(C)=O (centres undefined) [Troleandomycin] | 102 ± 2.6 | 108.1 ± 0.42 | 97.2 (inactive) | 94.6 (inactive)
29 | CCCn1c(=O)c2[nH]c(-c3ccc(OCC(=O)Nc4ccc(C#N)cc4)cc3)nc2n(CCC)c1=O | 105 | 114 | 96.6 (inactive) | 102 (inactive)
30 | O=S1(=O)CCN(CN2CCS(=O)(=O)NC2)CN1 | 98.4 | 99.3 | 88.2 (inactive) | 94 (inactive)
31 | CNCCC=C1c2ccccc2CCc2ccccc21.Cl [Nortriptyline hydrochloride] | 88.9 | 93.9 | 109 (inactive) | 117 (inactive)
32 | CCCCCCCCCCCCCCCC(=O)C(F)(F)F | 103 | 108 | 93.3 (inactive) | 94.4 (inactive)
33 | O=C(C=Cc1ccc(O)c(O)c1)OC1CC(O)(C(=O)O)CC(O)C1O (centres undefined) [Chlorogenic acid] | 100 | 98.2 | 103 (inactive) | 100 (inactive)
34 | O=C(CCNNC(=O)c1ccncc1)NCc1ccccc1 [Nialamide] | 102.5 ± 0.38 | 103 ± 2.9 | 92.2 (inactive) | 100 (inactive)
35 | Cl.c1ccc(C2CCCC2NC2=NCCCCCCCCCCC2)cc1 (centres undefined) [MDL 12,330A hydrochloride] | 105 | 109 | 85.7 (inactive) | 88.1 (inactive)
36 | Nc1ncnc2c1ncn2C1CCCC1 [9-cyclopentyladenine] | 102 | 113 | 95.1 (inactive) | 84.6 (inactive)
37 | O=C(O)C1CCCNC1C(=O)O (mixture of isomers) | 108 | 110 | 96.4 (inactive) | 96.7 (inactive)
38 | O=c1cc(-c2ccccc2)oc2cc(O)cc(O)c12 [Chrysine] | 101 | 99.8 | 93.8 (inactive) | 92.7 (inactive)
39 | Nc1nc(Cl)nc2c1ncn2C1OC(CO)C(O)C1F (centres undefined) [Clofarabine] | 90.6 | 45.3 | 119 (inactive) | 93.5 (inactive)
40 | O=C(O)CN(CCN(CC(=O)O)CC(=O)O)CCN(CC(=O)O)CC(=O)O [Diethylenetriaminepentaacetic acid] | 95.4 | 104 | 95.1 (inactive) | 94.6 (inactive)
41 | CCCCCC=CCC(O)C=Cc1cccc(CC(O)CCCCO)n1 (centres undefined) | 98.7 ± 2 | 108 ± 4.7 | 95.9 (inactive) | 113 (inactive)
42 | CCC1(O)CC2CN(CCc3c([nH]c4ccccc34)C(C(=O)OC)(c3cc4c(cc3OC)N(C)C3C(O)(C(=O)OC)C(OC(C)=O)C5(CC)C=CCN6CCC43C65)C2)C1.O=S(=O)(O)O (centres undefined) [Vinblastine sulfate salt] | 48.9 | 16.8 | 152 (active) | 132 (inactive)
43 | Cc1ccccc1/N=N/c1ccc(NC(=O)c2ccnn2C)c(C)c1 | 94.6 | 98.7 | 98.5 (inactive) | 110 (inactive)
44 | COc1cc(NS(C)(=O)=O)ccc1Nc1c2ccccc2nc2ccccc12.Cl [Amsacrine hydrochloride] | 67.8 | 32.3 | 152 (active) | 113 (inactive)
45 | CN1CCCC1c1cccnc1.O=C(O)C(O)C(O)C(=O)O.O=C(O)C(O)C(O)C(=O)O (single isomer, unassigned; (-)) [(-)-Nicotine hydrogen tartrate salt] | 102 | 103 | 90 (inactive) | 99.2 (inactive)
46 | CCCCC=CCCCCCCCCC(=O)O [10(E)-Pentadecenoic acid] | 103 | 95.8 | 110 (inactive) | 101 (inactive)
47 | CC(NC(=O)CCc1nc(=O)c2ccccc2[nH]1)c1ccccc1 (centres undefined) | 103 | 111 | 93.7 (inactive) | 105 (inactive)
48 | CNC(=O)c1cc2c(cn1)[nH]c1ccccc12 [N-Methyl-beta-carboline-3-carboxamide] | 107 | 111 | 87.9 (inactive) | 85.2 (inactive)
49 | NS(=O)(=O)c1ccc2c(c1)C1C=CCC1C(c1ccc(Br)cc1)N2 (centres undefined) | 102 | 91.3 | 95.3 (inactive) | 114 (inactive)
50 | O=C(C=Cc1ccc(O)c(O)c1)OCCc1ccccc1 | 74.8 ± 3.7 | 85.77 ± 0.57 | 93.1 (inactive) | 113 (inactive)
51 | Br.Br.N=C(N)SCCN [2-(2-Aminoethyl)isothiourea dihydrobromide] | 99.2 | 85.8 | 96.9 (inactive) | 99.7 (inactive)
